This note sets out measurements from publication PMC11006913.

Substitutions are numbered along the chain they refer to.

Common to all, as to experiment: PBM; 200 nM protein, PBS
What all share (details): dsDNA, one strand shown

The target in experiment [1] is PRRX1 (Homo sapiens, UniProt P54821 80-166, F113S).
Experiment [2] addresses MSX2 (Homo sapiens, UniProt P35548 130-214, R199I).
Experiment [3] has as its target PITX2 (Homo sapiens, UniProt Q99697 72-157).
The target in experiment [4] is MSX2 (Homo sapiens, UniProt P35548 130-214).
Experiment [5] concerns the target MSX2 (Homo sapiens, UniProt P35548 130-214, F161Y).
Experiment [6] addresses PRRX1 (Homo sapiens, UniProt P54821 80-166).
The target in experiment [7] is HOXA2 (Homo sapiens, UniProt O43364 129-215, R185T).
Experiment [8] addresses HOXA2 (Homo sapiens, UniProt O43364 129-215, R185K).
The target in experiment [9] is HOXA2 (Homo sapiens, UniProt O43364 129-215, Y150S).
Experiment [10] has as its target HOXA2 (Homo sapiens, UniProt O43364 129-215).
Experiment [11] has as its target HOXB6 (Homo sapiens, UniProt P17509 132-218, K202E).
Experiment [12] addresses HESX1 (Homo sapiens, UniProt Q9UBX0 95-180, F115L).
Experiment [13] has as its target T1, NKX2-6 (Homo sapiens, UniProt A6NCS4 118-204).
T1 sequence: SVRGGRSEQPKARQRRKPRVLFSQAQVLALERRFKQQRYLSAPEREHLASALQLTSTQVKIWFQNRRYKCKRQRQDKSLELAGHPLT

Experiment [14] has as its target T2, NKX2-6 (Homo sapiens, UniProt A6NCS4 118-204, F151L).
T2 sequence: T1 sequence with F34L

Experiment [15] concerns the target SHOX (Homo sapiens, UniProt O15266 103-189, R173C).
Experiment [16] concerns the target HOXB6 (Homo sapiens, UniProt P17509 132-218).
Experiment [17] concerns the target HOXD13 (Homo sapiens, UniProt P35453 263-343, T313R).
Experiment [18] addresses HOXD13 (Homo sapiens, UniProt P35453 263-343).
Experiment [19] deals with HOXD13 (Homo sapiens, UniProt P35453 263-343, T313A).
Experiment [20] has as its target ALX3 (Homo sapiens, UniProt O95076 139-225, N203Q).
For experiment [21], the target named is ALX3 (Homo sapiens, UniProt O95076 139-225).
The target of experiment [22] is ALX3 (Homo sapiens, UniProt O95076 139-225, L168Q).
In experiment [23] the target is ALX3 (Homo sapiens, UniProt O95076 139-225, L168V).
Experiment [24] deals with ALX3 (Homo sapiens, UniProt O95076 139-225, N203S).
ALX3 (Homo sapiens, UniProt O95076 139-225, N203S), sequence (O95076 139-225 N203S): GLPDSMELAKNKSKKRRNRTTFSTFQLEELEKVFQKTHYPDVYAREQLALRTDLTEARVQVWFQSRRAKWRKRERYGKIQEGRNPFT

MSX2 (Homo sapiens, UniProt P35548 130-214, R199I), sequence (P35548 130-214 R199I): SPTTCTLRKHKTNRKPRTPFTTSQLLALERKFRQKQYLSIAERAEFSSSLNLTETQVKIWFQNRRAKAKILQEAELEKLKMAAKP
PRRX1 (Homo sapiens, UniProt P54821 80-166), sequence (P54821 80-166): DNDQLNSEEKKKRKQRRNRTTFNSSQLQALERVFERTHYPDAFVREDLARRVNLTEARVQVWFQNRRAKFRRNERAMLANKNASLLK
PRRX1 (Homo sapiens, UniProt P54821 80-166, F113S), sequence (P54821 80-166 F113S): as the sequence (P54821 80-166) above, with F34S counted along it
MSX2 (Homo sapiens, UniProt P35548 130-214), sequence (P35548 130-214): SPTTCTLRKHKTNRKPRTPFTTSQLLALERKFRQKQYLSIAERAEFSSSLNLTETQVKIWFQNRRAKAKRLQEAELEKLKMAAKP
MSX2 (Homo sapiens, UniProt P35548 130-214, F161Y), sequence (P35548 130-214 F161Y): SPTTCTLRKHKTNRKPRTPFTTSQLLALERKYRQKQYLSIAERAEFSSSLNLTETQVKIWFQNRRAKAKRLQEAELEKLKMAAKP
HOXB6 (Homo sapiens, UniProt P17509 132-218, K202E), sequence (P17509 132-218 K202E): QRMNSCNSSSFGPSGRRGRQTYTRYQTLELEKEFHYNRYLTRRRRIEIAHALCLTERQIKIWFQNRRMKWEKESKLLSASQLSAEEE
HOXA2 (Homo sapiens, UniProt O43364 129-215, R185T), sequence (O43364 129-215 R185T): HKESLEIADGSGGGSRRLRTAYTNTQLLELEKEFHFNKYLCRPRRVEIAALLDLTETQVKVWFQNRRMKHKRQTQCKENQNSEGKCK
ALX3 (Homo sapiens, UniProt O95076 139-225, L168Q), sequence (O95076 139-225 L168Q): as the sequence (O95076 139-225 N203S) above, with L30Q, S65N counted along it
ALX3 (Homo sapiens, UniProt O95076 139-225, L168V), sequence (O95076 139-225 L168V): as the sequence (O95076 139-225 N203S) above, with L30V, S65N counted along it
HOXB6 (Homo sapiens, UniProt P17509 132-218), sequence (P17509 132-218): as the sequence (P17509 132-218 K202E) above, with E71K counted along it
SHOX, sequence (O15266 103-189 R173C): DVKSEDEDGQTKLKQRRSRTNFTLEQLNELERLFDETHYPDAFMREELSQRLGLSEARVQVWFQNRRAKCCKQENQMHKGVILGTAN
HOXA2 (Homo sapiens, UniProt O43364 129-215), sequence (O43364 129-215): as the sequence (O43364 129-215 R185T) above, with T57R counted along it
HESX1, sequence (Q9UBX0 95-180 F115L): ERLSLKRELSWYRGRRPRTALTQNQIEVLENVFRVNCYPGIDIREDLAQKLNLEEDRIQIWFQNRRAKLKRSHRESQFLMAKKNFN
HOXD13 (Homo sapiens, UniProt P35453 263-343, T313A), sequence (P35453 263-343 T313A): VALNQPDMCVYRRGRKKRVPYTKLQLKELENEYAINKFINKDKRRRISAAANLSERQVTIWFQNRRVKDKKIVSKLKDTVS
HOXD13 (Homo sapiens, UniProt P35453 263-343), sequence (P35453 263-343): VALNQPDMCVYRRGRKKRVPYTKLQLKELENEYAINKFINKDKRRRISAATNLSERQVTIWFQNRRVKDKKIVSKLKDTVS
ALX3 (Homo sapiens, UniProt O95076 139-225), sequence (O95076 139-225): as the sequence (O95076 139-225 N203S) above, with S65N counted along it
ALX3 (Homo sapiens, UniProt O95076 139-225, N203Q), sequence (O95076 139-225 N203Q): as the sequence (O95076 139-225 N203S) above, with S65Q counted along it
HOXA2 (Homo sapiens, UniProt O43364 129-215, R185K), sequence (O43364 129-215 R185K): as the sequence (O43364 129-215 R185T) above, with T57K counted along it
HOXA2 (Homo sapiens, UniProt O43364 129-215, Y150S), sequence (O43364 129-215 Y150S): as the sequence (O43364 129-215 R185T) above, with Y22S, T57R counted along it
HOXD13 (Homo sapiens, UniProt P35453 263-343, T313R), sequence (P35453 263-343 T313R): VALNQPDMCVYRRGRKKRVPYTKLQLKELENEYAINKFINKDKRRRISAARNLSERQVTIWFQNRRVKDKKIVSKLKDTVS

Take CGGCACCG: the binding signal in experiment [1] is 9.31 upbm affinity estimate (log intensity, higher = more binding, comparable within an allelic series); in experiment [2] it was 9.48 upbm affinity estimate (log intensity, higher = more binding, comparable within an allelic series); in experiment [3] it was 7.77 upbm affinity estimate (log intensity, higher = more binding, comparable within an allelic series); in experiment [4], 9.42 upbm affinity estimate (log intensity, higher = more binding, comparable within an allelic series); in [5] it was 9.54 upbm affinity estimate (log intensity, higher = more binding, comparable within an allelic series); in experiment [6], 9.57 upbm affinity estimate (log intensity, higher = more binding, comparable within an allelic series).
For the sequence CAGGCCGC, the binding signal is 9.29 upbm affinity estimate (log intensity, higher = more binding, comparable within an allelic series) in [1]; 7.44 upbm affinity estimate (log intensity, higher = more binding, comparable within an allelic series) in experiment [7]; 10.3 upbm affinity estimate (log intensity, higher = more binding, comparable within an allelic series) in experiment [8]; 10.4 upbm affinity estimate (log intensity, higher = more binding, comparable within an allelic series) in experiment [9]; 9.35 upbm affinity estimate (log intensity, higher = more binding, comparable within an allelic series) in experiment [6]; 7.49 upbm affinity estimate (log intensity, higher = more binding, comparable within an allelic series) in experiment [10].
As to AAATAATT, the binding signal is 11.1 upbm affinity estimate (log intensity, higher = more binding, comparable within an allelic series) in experiment [1]; 9.97 upbm affinity estimate (log intensity, higher = more binding, comparable within an allelic series) in experiment [11]; 7.74 upbm affinity estimate (log intensity, higher = more binding, comparable within an allelic series) in [12].
Consider ACTTTAAG, for which the binding signal in [1] was 10.1 upbm affinity estimate (log intensity, higher = more binding, comparable within an allelic series); in [13] it was 12.5 upbm affinity estimate (log intensity, higher = more binding, comparable within an allelic series); in experiment [14] it was 10.3 upbm affinity estimate (log intensity, higher = more binding, comparable within an allelic series); in experiment [6] it was 10.8 upbm affinity estimate (log intensity, higher = more binding, comparable within an allelic series).
As for ACGTTGCG, the binding signal was 9.5 upbm affinity estimate (log intensity, higher = more binding, comparable within an allelic series) in experiment [1]; 7.94 upbm affinity estimate (log intensity, higher = more binding, comparable within an allelic series) in [3]; 9.22 upbm affinity estimate (log intensity, higher = more binding, comparable within an allelic series) in experiment [6].
Consider ACCGTGCG, for which the binding signal in experiment [1] is 9.48 upbm affinity estimate (log intensity, higher = more binding, comparable within an allelic series); in experiment [6], 9.43 upbm affinity estimate (log intensity, higher = more binding, comparable within an allelic series).
As to AATTATGC, the binding signal was 11.1 upbm affinity estimate (log intensity, higher = more binding, comparable within an allelic series) in [1] and 9.27 upbm affinity estimate (log intensity, higher = more binding, comparable within an allelic series) in experiment [15].
With GTCCCCAC, the binding signal is 9.29 upbm affinity estimate (log intensity, higher = more binding, comparable within an allelic series) in [1]; 9.01 upbm affinity estimate (log intensity, higher = more binding, comparable within an allelic series) in [11]; 9.35 upbm affinity estimate (log intensity, higher = more binding, comparable within an allelic series) in experiment [6]; 9.13 upbm affinity estimate (log intensity, higher = more binding, comparable within an allelic series) in experiment [16].
Consider ACTAATCA, for which the binding signal in experiment [1] is 10.9 upbm affinity estimate (log intensity, higher = more binding, comparable within an allelic series); in experiment [7], 12.5 upbm affinity estimate (log intensity, higher = more binding, comparable within an allelic series); in [2], 11.2 upbm affinity estimate (log intensity, higher = more binding, comparable within an allelic series); in experiment [6] it was 13.2 upbm affinity estimate (log intensity, higher = more binding, comparable within an allelic series).
On to CCGACCCC, for which the binding signal in experiment [1] is 9.1 upbm affinity estimate (log intensity, higher = more binding, comparable within an allelic series); in [6], 9.36 upbm affinity estimate (log intensity, higher = more binding, comparable within an allelic series).
As to CCCAAAGG, the binding signal in experiment [1] was 9.18 upbm affinity estimate (log intensity, higher = more binding, comparable within an allelic series); in experiment [17], 9.56 upbm affinity estimate (log intensity, higher = more binding, comparable within an allelic series); in experiment [18] it was 9.54 upbm affinity estimate (log intensity, higher = more binding, comparable within an allelic series); in [19], 9.58 upbm affinity estimate (log intensity, higher = more binding, comparable within an allelic series); in experiment [6], 9.15 upbm affinity estimate (log intensity, higher = more binding, comparable within an allelic series).
With ACGCCCCG, the binding signal was 9.23 upbm affinity estimate (log intensity, higher = more binding, comparable within an allelic series) in [1]; 9.45 upbm affinity estimate (log intensity, higher = more binding, comparable within an allelic series) in experiment [2]; 7.74 upbm affinity estimate (log intensity, higher = more binding, comparable within an allelic series) in experiment [20]; 9.2 upbm affinity estimate (log intensity, higher = more binding, comparable within an allelic series) in experiment [13]; 9.36 upbm affinity estimate (log intensity, higher = more binding, comparable within an allelic series) in experiment [4]; 7.57 upbm affinity estimate (log intensity, higher = more binding, comparable within an allelic series) in experiment [21]. Also, the binding signal in [22] was 7.68 upbm affinity estimate (log intensity, higher = more binding, comparable within an allelic series); in experiment [14] it was 9.33 upbm affinity estimate (log intensity, higher = more binding, comparable within an allelic series); in experiment [23], 7.67 upbm affinity estimate (log intensity, higher = more binding, comparable within an allelic series); in experiment [5], 9.41 upbm affinity estimate (log intensity, higher = more binding, comparable within an allelic series); in [24] it was 7.73 upbm affinity estimate (log intensity, higher = more binding, comparable within an allelic series); in [6], 9.08 upbm affinity estimate (log intensity, higher = more binding, comparable within an allelic series).
